Reference: the supplement of paper PMC12669032

Experiments:
Experiment in all cases: growth AUC relative to DMSO control (median of replicates) (fraction); higher = more growth (less inhibition), active = hit call of the paper
Conditions in all cases: 20 µM; 24 h;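 active = AUC reduced over 20% with Padj below 0.05 in at least 2 of 3 replicates; inactive = otherwise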
Akkermansia muciniphila = tested on: Akkermansia muciniphila
Procedure, shortened: (§1)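 Starting at OD600 0.05, gut bacterial monocultures in mGAM were grown anaerobically at 37 °C with 20 µM compound (1% DMSO) under pierced gas-permeable seals. OD600 was read every hour for 24 h, and the lowest OD of each curve was set to 0. Area under the growth curve was normalised to the plate median of solvent-only wells, or to row and column medians on the industrial chemical plate, and the median of three biological replicates grown on separate days is given.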

Bacteroides caccae = tested on: Bacteroides caccae
Procedure, shortened: as §1

Bacteroides clarus = tested on: Bacteroides clarus
Procedure, shortened: as §1

Bacteroides dorei = tested on: Bacteroides dorei
Procedure, shortened: as §1

Bacteroides stercoris = tested on: Bacteroides stercoris
Procedure, shortened: as §1

[1] = tested on: Bacteroides thetaiotaomicron
Procedure, shortened: as §1

Bacteroides uniformis = tested on: Bacteroides uniformis
Procedure, shortened: as §1

[2] = tested on: Bifidobacterium longum subsp. longum
Procedure, shortened: as §1

Clostridium difficile = tested on: Clostridium difficile
Procedure, shortened: as §1

Collinsella aerofaciens = tested on: Collinsella aerofaciens
Procedure, shortened: as §1

Coprococcus comes = tested on: Coprococcus comes
Procedure, shortened: as §1

Escherichia coli ED1a = tested on: Escherichia coli ED1a
Procedure, shortened: as §1

Escherichia coli IAI1 = tested on: Escherichia coli IAI1
Procedure, shortened: as §1

Eubacterium rectale = tested on: Eubacterium rectale
Procedure, shortened: as §1

[3] = tested on: Fusobacterium nucleatum subsp. animalis
Procedure, shortened: as §1

Lactobacillus gasseri = tested on: Lactobacillus gasseri
Procedure, shortened: as §1

Lactobacillus paracasei = tested on: Lactobacillus paracasei
Procedure, shortened: as §1

Odoribacter splanchnicus = tested on: Odoribacter splanchnicus
Procedure, shortened: as §1

[4] = tested on: Parabacteroides distasonis
Procedure, shortened: as §1

Parabacteroides merdae = tested on: Parabacteroides merdae
Procedure, shortened: as §1

Measured: growth AUC

CCOc1nc(NC)nc(NC(=O)NS(=O)(=O)c2ccccc2C(=O)OC)n1
inactive: Akkermansia muciniphila 0.947 | Bacteroides caccae 1.01 | Bacteroides clarus 1.01 | Bacteroides dorei 1.02 | Bacteroides stercoris 0.97 | [1] 0.988 | Bacteroides uniformis 0.998 | [2] 0.967 | Clostridium difficile 0.979 | Collinsella aerofaciens 0.992 | Coprococcus comes 0.996 | Escherichia coli ED1a 1.02 | Escherichia coli IAI1 1.02 | Eubacterium rectale 0.974 | [3] 1.04 | Lactobacillus gasseri 1.23 | Lactobacillus paracasei 1.04 | Odoribacter splanchnicus 1.04 | [4] 1.05 | Parabacteroides merdae 1.03

C=CCNC(=O)c1c([Si](C)(C)C)sc(C)c1C
inactive: Akkermansia muciniphila 0.751 | Bacteroides caccae 0.964 | Bacteroides clarus 0.973 | Bacteroides dorei 0.978 | Bacteroides stercoris 0.961 | [1] 0.96 | Bacteroides uniformis 0.973 | [2] 0.966 | Clostridium difficile 0.968 | Collinsella aerofaciens 0.981 | Coprococcus comes 0.984 | Escherichia coli ED1a 0.972 | Escherichia coli IAI1 1.01 | Eubacterium rectale 0.967 | [3] 0.894 | Lactobacillus gasseri 1.05 | Lactobacillus paracasei 0.986 | Odoribacter splanchnicus 0.97 | [4] 1.01 | Parabacteroides merdae 0.973

CCc1cccc(C)c1N(C(=O)CCl)C(C)COC (stereo not given)
inactive: Akkermansia muciniphila 1.03 | Bacteroides caccae 0.884 | Bacteroides clarus 1.01 | Bacteroides dorei 0.995 | Bacteroides stercoris 1.26 | [1] 1 | Bacteroides uniformis 0.935 | [2] 1.07 | Clostridium difficile 0.979 | Collinsella aerofaciens 1.02 | Coprococcus comes 1.03 | Escherichia coli ED1a 1.02 | Escherichia coli IAI1 0.983 | Eubacterium rectale 1.02 | [3] 1.1 | Lactobacillus gasseri 1.04 | Lactobacillus paracasei 1.02 | Odoribacter splanchnicus 0.972 | [4] 1.03 | Parabacteroides merdae 0.991

Nc1ccc(Cl)cc1Cl
inactive: Akkermansia muciniphila 1.06 | Bacteroides caccae 1 | Bacteroides clarus 1.01 | Bacteroides dorei 1.02 | Bacteroides stercoris 0.97 | [1] 1.03 | Bacteroides uniformis 0.993 | [2] 1.04 | Clostridium difficile 1.03 | Collinsella aerofaciens 1.04 | Coprococcus comes 1.03 | Escherichia coli ED1a 1.01 | Escherichia coli IAI1 1 | Eubacterium rectale 1.01 | [3] 1.11 | Lactobacillus gasseri 1.02 | Lactobacillus paracasei 0.976 | Odoribacter splanchnicus 1.1 | [4] 1.02 | Parabacteroides merdae 1.01

CC(C)(C)N(NC(=O)c1ccc(Cl)cc1)C(=O)c1ccccc1
inactive: Akkermansia muciniphila 0.852 | Bacteroides caccae 0.973 | Bacteroides clarus 0.986 | Bacteroides dorei 0.983 | Bacteroides stercoris 1.02 | [1] 0.939 | Bacteroides uniformis 1.01 | [2] 1.04 | Clostridium difficile 1.11 | Collinsella aerofaciens 1.02 | Coprococcus comes 0.995 | Escherichia coli ED1a 1.01 | Escherichia coli IAI1 1.01 | Eubacterium rectale 1 | [3] 0.913 | Lactobacillus gasseri 1.09 | Lactobacillus paracasei 1.1 | Odoribacter splanchnicus 0.988 | [4] 0.96 | Parabacteroides merdae 0.97

CO/C=C(/C(=O)OC)c1ccccc1Oc1cc(Oc2ccccc2C#N)ncn1
inactive: Akkermansia muciniphila 1.05 | Bacteroides caccae 1.01 | Bacteroides clarus 0.967 | Bacteroides dorei 0.997 | Bacteroides stercoris 0.864 | [1] 0.965 | Bacteroides uniformis 0.914 | [2] 0.977 | Clostridium difficile 0.973 | Collinsella aerofaciens 0.994 | Coprococcus comes 0.964 | Escherichia coli ED1a 0.991 | Escherichia coli IAI1 0.976 | Eubacterium rectale 0.948 | [3] 0.969 | Lactobacillus gasseri 0.908 | Lactobacillus paracasei 1.06 | Odoribacter splanchnicus 0.959 | [4] 0.9 | Parabacteroides merdae 0.955

CCOP(=S)(Oc1ccc([N+](=O)[O-])cc1)c1ccccc1 (stereo not given)
inactive: Akkermansia muciniphila 1.06 | Bacteroides caccae 0.961 | Bacteroides clarus 1.02 | Bacteroides dorei 0.972 | Bacteroides stercoris 1.11 | [1] 1.01 | Bacteroides uniformis 0.919 | [2] 1.02 | Clostridium difficile 1.03 | Collinsella aerofaciens 0.996 | Coprococcus comes 0.949 | Escherichia coli ED1a 1.04 | Escherichia coli IAI1 1.05 | Eubacterium rectale 1.02 | [3] 1.09 | Lactobacillus gasseri 1.04 | Lactobacillus paracasei 1.07 | Odoribacter splanchnicus 1.09 | [4] 0.947 | Parabacteroides merdae 0.99

C=CCC1=C(C)C(OC(=O)C2C(C=C(C)C)C2(C)C)CC1=O (stereo not given)
inactive: Akkermansia muciniphila 1.05 | Bacteroides caccae 0.994 | Bacteroides clarus 1 | Bacteroides dorei 0.97 | Bacteroides stercoris 0.832 | [1] 0.968 | Bacteroides uniformis 0.98 | [2] 0.963 | Clostridium difficile 1 | Collinsella aerofaciens 0.957 | Coprococcus comes 0.986 | Escherichia coli ED1a 1.01 | Escherichia coli IAI1 1 | Eubacterium rectale 0.927 | [3] 0.946 | Lactobacillus gasseri 0.868 | Lactobacillus paracasei 0.949 | Odoribacter splanchnicus 0.996 | [4] 0.846 | Parabacteroides merdae 0.96

CCS(=O)Cc1ccccc1OC(=O)NC (stereo not given)
inactive: Akkermansia muciniphila 1.22 | Bacteroides caccae 0.98 | Bacteroides clarus 0.986 | Bacteroides dorei 0.943 | Bacteroides stercoris 0.992 | [1] 1 | Bacteroides uniformis 0.945 | [2] 0.966 | Clostridium difficile 0.979 | Collinsella aerofaciens 0.977 | Coprococcus comes 1.01 | Escherichia coli ED1a 0.977 | Escherichia coli IAI1 0.971 | Eubacterium rectale 1.11 | [3] 1.05 | Lactobacillus gasseri 0.854 | Lactobacillus paracasei 1.01 | Odoribacter splanchnicus 0.975 | [4] 0.8 | Parabacteroides merdae 0.997

O=C(NC(=O)c1c(F)cccc1F)Nc1ccc(Cl)c(Oc2ncc(C(F)(F)F)cc2Cl)c1
inactive: Akkermansia muciniphila 1.14 | Bacteroides caccae 0.985 | Bacteroides clarus 1.02 | Bacteroides dorei 1.1 | Bacteroides stercoris 0.98 | [1] 1.01 | Bacteroides uniformis 1.02 | [2] 0.917 | Clostridium difficile 1.1 | Collinsella aerofaciens 1.08 | Coprococcus comes 0.98 | Escherichia coli ED1a 0.999 | Escherichia coli IAI1 1.01 | Eubacterium rectale 0.951 | [3] 1.1 | Lactobacillus gasseri 1.16 | Lactobacillus paracasei 0.815 | Odoribacter splanchnicus 1.13 | [4] 1.02 | Parabacteroides merdae 0.991

O=C(Nc1ccccc1)Nc1ccnc(Cl)c1
inactive: Akkermansia muciniphila 0.926 | Bacteroides caccae 0.9 | Bacteroides clarus 0.949 | Bacteroides dorei 0.977 | Bacteroides stercoris 0.926 | [1] 0.94 | Bacteroides uniformis 0.886 | [2] 0.959 | Clostridium difficile 0.941 | Collinsella aerofaciens 1.01 | Coprococcus comes 1.03 | Escherichia coli ED1a 0.942 | Eubacterium rectale 0.803 | [3] 1.1 | Lactobacillus gasseri 0.858 | Lactobacillus paracasei 0.971 | Odoribacter splanchnicus 0.912 | Parabacteroides merdae 0.888
active: Escherichia coli IAI1 0.788 | [4] 0.677

c1ccc2c(c1)cc1ccc3cccc4ccc2c1c34
inactive: Akkermansia muciniphila 1.01 | Bacteroides caccae 0.957 | Bacteroides clarus 0.94 | Bacteroides dorei 0.956 | Bacteroides stercoris 0.978 | [1] 1 | Bacteroides uniformis 0.957 | [2] 1.09 | Clostridium difficile 0.983 | Collinsella aerofaciens 1.03 | Coprococcus comes 1 | Escherichia coli ED1a 1.02 | Escherichia coli IAI1 1 | Eubacterium rectale 0.971 | [3] 0.951 | Lactobacillus gasseri 1.04 | Lactobacillus paracasei 0.967 | Odoribacter splanchnicus 0.932 | [4] 0.994 | Parabacteroides merdae 0.974

CSc1nc(N=[N+]=[N-])nc(NC(C)C)n1
inactive: Akkermansia muciniphila 0.963 | Bacteroides caccae 1.04 | Bacteroides clarus 0.993 | Bacteroides dorei 1.04 | Bacteroides stercoris 0.975 | [1] 1.02 | Bacteroides uniformis 1.07 | [2] 0.849 | Clostridium difficile 1.02 | Collinsella aerofaciens 0.998 | Coprococcus comes 0.963 | Escherichia coli ED1a 1.02 | Escherichia coli IAI1 1.01 | Eubacterium rectale 1.05 | [3] 0.812 | Lactobacillus gasseri 1.15 | Lactobacillus paracasei 0.938 | Odoribacter splanchnicus 1.02 | [4] 1.02 | Parabacteroides merdae 1

CCC(C)[C@H]1O[C@]2(C=C[C@@H]1C)C[C@@H]1C[C@@H](C/C=C(\C)[C@@H](O[C@H]3C[C@H](OC)[C@@H](O[C@H]4C[C@H](OC)[C@@H](O)[C@H](C)O4)[C@H](C)O3)[C@@H](C)/C=C/C=C3\CO[C@@H]4[C@H](O)C(C)=C[C@@H](C(=O)O1)[C@]34O)O2.CO[C@H]1C[C@H](O[C@H]2[C@H](C)O[C@@H](O[C@@H]3/C(C)=C/C[C@@H]4C[C@@H](C[C@]5(C=C[C@H](C)[C@@H](C(C)C)O5)O4)OC(=O)[C@@H]4C=C(C)[C@@H](O)[C@H]5OC/C(=C\C=C\[C@@H]3C)[C@]54O)C[C@@H]2OC)O[C@@H](C)[C@@H]1O (stereo not given in full)
active: [4] 0.536
inactive: Akkermansia muciniphila 1.22 | Bacteroides caccae 0.965 | Bacteroides clarus 1.07 | Bacteroides dorei 0.965 | Bacteroides stercoris 0.915 | [1] 1.01 | Bacteroides uniformis 1.01 | [2] 0.919 | Clostridium difficile 0.952 | Collinsella aerofaciens 0.996 | Coprococcus comes 0.99 | Escherichia coli ED1a 1.02 | Escherichia coli IAI1 1.01 | Eubacterium rectale 1.01 | [3] 1.15 | Lactobacillus gasseri 0.808 | Lactobacillus paracasei 0.899 | Odoribacter splanchnicus 1.07 | Parabacteroides merdae 1.05

CC(C)=CC1C(C(=O)OCN2C(=O)C3=C(CCCC3)C2=O)C1(C)C (stereo not given)
inactive: Akkermansia muciniphila 0.932 | Bacteroides caccae 0.916 | Bacteroides clarus 0.924 | Bacteroides dorei 0.976 | Bacteroides stercoris 0.877 | [1] 0.965 | Bacteroides uniformis 0.97 | [2] 0.741 | Clostridium difficile 0.959 | Collinsella aerofaciens 0.955 | Coprococcus comes 0.953 | Escherichia coli ED1a 0.995 | Escherichia coli IAI1 0.97 | Eubacterium rectale 0.938 | [3] 0.85 | Lactobacillus gasseri 0.993 | Lactobacillus paracasei 0.918 | Odoribacter splanchnicus 0.963 | [4] 0.935 | Parabacteroides merdae 0.972
